Results taken from ChEMBL document CHEMBL1157539, “Thousands of chemical starting points for antimalarial lead identification” (Nature, 2010).

The molecules below were run on HepG2 (assay: GSK_TCMDC: Percent inhibition of human HepG2 cell line. Test compounds present at 10uM.).
Assay type: functional
`CC(C)C1=NC(=O)c2cc([N+](=O)[O-])ccc2CN1` showed an Inhibition of 6%. Molecule `CC(C)Oc1cc(-c2ccc(S(C)(=O)=O)cc2)nc(N(Cc2cccc(F)c2F)Cc2cccc(F)c2F)n1` has an Inhibition of 10%. `Cl.N#Cc1ccc2c(c1)CCN(CCC1CCC(NC(=O)c3ccc(-c4ccccc4)s3)CC1)CC2` (stereo not given) was tested, and the Inhibition was 6%. Work on `O=C(Nc1ccc2ccccc2c1)N1CCC(NCc2cccc([N+](=O)[O-])c2)CC1.O=C(O)C(F)(F)F` yielded an Inhibition of 0%. `COc1ccc2[nH]ccc(=NN=Cc3cccc(F)c3)c2c1` was tested, and the Inhibition was 13%. `O=C(Nc1cccc(C(F)(F)F)c1)c1ccc(S(=O)(=O)NCC2CCCN2CC2CCCCC2)cc1.O=C(O)C(F)(F)F` (stereo not given) was tested, and the Inhibition was 14%. For `Cc1ccc(CN2CCC(Oc3cccc(NC(=O)c4ccc(C(F)(F)F)cc4)c3)CC2)cc1.O=C(O)C(F)(F)F`, the Inhibition was 37%. Molecule `O=C(NC1CCC(N2CCC(c3ccccc3C(F)(F)F)CC2)CC1)c1cc2ccccc2[nH]1` (stereo not given) has an Inhibition of 80%. `Cc1cccc2nc(-c3ccc(-c4ccc(CN5CCCCC5CO)cc4)cc3)[nH]c12.O=C(O)C(F)(F)F` (stereo not given) showed an Inhibition of 32%. Work on `NCc1cccc(-c2ccc(CNC3CCN(Cc4ccccc4)CC3)cc2)c1.O=C(O)C(F)(F)F` yielded an Inhibition of 2%. `CCNC(C)(C)CN(Cc1ccc(-c2ccc(C(F)(F)F)cc2)cc1)C(=O)Cn1c(CCc2cccc(F)c2F)nc(=O)c2ccccc21.O=C(O)C(O)C(O)C(=O)O` was tested, and the Inhibition was 47%. In the case of `CCc1nc2nc(C)cc(Nc3ccc4c(c3)OCCO4)n2n1`, the Inhibition is reported as 8%. `CCC[C@@H]([C@@H](CC1CCCCC1)C(=O)N[C@H](C(=O)Nc1nccs1)C(C)(C)SCCOCCOCC)N(O)C=O` gave an Inhibition of 40%. In the case of `Cc1oc(-c2ccc(Cl)cc2)cc1C(=O)NCCC1CCN(CCCCCNC(=O)/C=C/c2ccc(Cl)c(Cl)c2)CC1`, the Inhibition is reported as 100%. `CC(C)COc1ccc(Cl)cc1Nc1nc(-c2nc3ccccc3[nH]2)cs1.Cl` was tested, and the Inhibition was 2%. Molecule `CCCNC(=O)C1Cc2c([nH]c3ccc(Br)cc23)C2(CCN(CCc3ccccc3)CC2)N1` (stereo not given) has an Inhibition of 16%. For `CN(C)c1ccc(-c2csc(C(=O)NC3CCCCN(CCC(C)(C)C)C3)c2)cc1.O=C(O)C(F)(F)F` (stereo not given), the Inhibition was 10%. `Cc1ccc2nc(-c3ccc(C(=O)NCc4ccc(Cl)c(Cl)c4)cc3)[nH]c2c1C` showed an Inhibition of 19%. Molecule `Cc1ccc(-c2cc(C(=O)Nc3ccc(S(=O)(=O)N4CCOCC4)cc3)[nH]n2)c(O)c1C` has an Inhibition of 18%. `COC(=O)c1cccc(CNCc2ccc(-c3ccc(-c4nc5cc(F)ccc5[nH]4)s3)cc2)c1.O=C(O)C(F)(F)F` showed an Inhibition of 4%. In the case of `COc1ccc(CCN(Cc2cccs2)C(=O)c2cc3sccc3n2C)cc1OC`, the Inhibition is reported as 0%. Molecule `CC1(CCCCN2CCC(c3c[nH]c4cnccc34)CC2)C(=O)Nc2cccc(Cl)c21` (stereo not given) has an Inhibition of 26%. Molecule `CC(C)CC(C)NC(=O)C1Cc2c([nH]c3cc(Cl)ccc23)C2(CCN(CCc3ccccc3)CC2)N1` (stereo not given) has an Inhibition of 15%. Work on `CC(=NNC(=N)N)c1ccc2ccc3ccccc3c2c1.Cl` yielded an Inhibition of 14%. `Cc1ccc(NC(=O)N2CCN(CCCCCNC(=O)/C=C/c3ccc(Cl)c(Cl)c3)CC2)cc1C` gave an Inhibition of 7%. Molecule `Cc1cc2ncc(C(N)=O)c(Nc3ccc(N4CCOCC4)cc3)c2cc1S(C)(=O)=O.Cl` has an Inhibition of 0%. For `O=C(Cc1ccc(NC(=O)c2ccc(O)c(-c3ccc(Cl)c(Cl)c3)c2)cc1)NCCN1CCOCC1`, the Inhibition was 10%. In the case of `CN(C(=O)c1ccc(Br)cc1)c1ccccc1[N+](=O)[O-]`, the Inhibition is reported as 3%. `COc1ccc(CC(=O)NC2CCN(c3ccnc4cc(Cl)ccc34)C2)cc1.O=C(O)C(F)(F)F` (stereo not given) showed an Inhibition of 0%. Work on `Cl.O=S(=O)(Nc1ccc2nccc(N3CCNCC3)c2c1)c1ccc(-c2ccccc2)cc1` yielded an Inhibition of 0%. `CN1CCCN(Cc2ccc(-c3cccc(NC(=O)c4ccc(Cl)cc4)c3)cc2)CC1.O=C(O)C(F)(F)F` gave an Inhibition of 34%. Work on `COc1cc2nccc(Nc3ccc(NC(=O)c4ccc(C)cc4)c(O)c3)c2cc1OC.Cl` yielded an Inhibition of 96%. For `CN(C)Cc1ccc(-c2cccc(NC(=O)c3cccc(Cl)c3)c2)cc1.O=C(O)C(F)(F)F`, the Inhibition was 18%. Work on `COc1cccc(C(=O)NC(NC(=S)Nc2ccc(OC)cc2[N+](=O)[O-])C(Cl)(Cl)Cl)c1` (stereo not given) yielded an Inhibition of 9%. `Br.Cc1cccc2c(CON3C(N)=NC(N)=NC3(C)C)cccc12` gave an Inhibition of 64%. `CCc1nc(N)nc(N)c1-c1ccccc1` gave an Inhibition of 53%. In the case of `CCCCc1ccc(S(=O)(=O)Nc2ccc3c(c2)CCN(Cc2c[nH]c4cnccc24)CC3)cc1.O=C(O)C(F)(F)F`, the Inhibition is reported as 41%. `CC1(C)N=C(N)N=C(N)N1c1ccc2ccccc2c1.Cl` was tested, and the Inhibition was 48%. For `CC(CN1CCN(C)CC1)C(=O)Nc1ccc(-c2csc(-c3nc4ccccc4[nH]3)c2)cc1` (stereo not given), the Inhibition was 15%. `CCNc1cc(C(=O)N[C@@H](Cc2ccccc2)[C@H](O)CNCCC(C)(C)C)c(F)c(N2CCCCS2(=O)=O)c1.O=CO` was tested, and the Inhibition was 2%.
